Source: the supplement of paper PMC10849652
The full data set covers some 7,900 targets. This sample favours those with a hit. About 0.6% of all pairs of compound and target were hits.

What was measured:
Assay in all cases: log2 fold change, soluble protein after heating vs DMSO (PISA); higher = thermal stabilisation; K562 cells, 10 uM, 30 min; active = over 0.2 and 3.5 SD of the protein, either way, in both replicates (recomputed)
[1] = compound: CC[C@@H]1C(=O)N(C)c2cnc(Nc3ccc(C(=O)NC4CCN(C)CC4)cc3OC)nc2N1C1CCCC1
Outline: (§1)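 Soluble protein was quantified by TMTpro 16plex LC-MS/MS after channel sums were equalised. It was obtained as the supernatant after 21,000xg for 90 min from pooled aliquots of K562 cells (2×10^6 cells/mL, 10 μM compound, 30 min) heated for 3 min across 48°C-58°C and extracted in PBS with 0.5% NP-40 at 4°C. Thermal stability values are relative to control samples and come from duplicates. They are given as log2 fold changes.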

volasertib = compound: CC[C@@H]1C(=O)N(C)c2cnc(Nc3ccc(C(=O)N[C@H]4CC[C@H](N5CCN(CC6CC6)CC5)CC4)cc3OC)nc2N1C(C)C [volasertib]
Outline: as §1

[2] = compound: CC[C@H](C)N1C=C(C2=C(C=C(C=C21)C3=CN=C(C=C3)N4CCNCC4)C(=O)NCC5=C(C=C(NC5=O)C)C)C
Outline: as §1

epoxomicin = compound: CC[C@H](C)[C@@H](C(=O)N[C@@H]([C@@H](C)O)C(=O)N[C@@H](CC(C)C)C(=O)[C@]1(CO1)C)NC(=O)[C@H]([C@@H](C)CC)N(C)C(=O)C [epoxomicin]
Outline: as §1

[3] = compound: CCn1c(C(=O)N(C2CC2)C2CC2)cc2c3c(ncn3C)c(Nc3cc(C)n(C)n3)nc21
Outline: as §1

[4] = compound: CCn1cc(-c2ccnc3[nH]c(-c4cccc(CN(C)C)c4)cc23)c(-c2ccc(NC(=O)N(C)C)cc2)n1
Outline: as §1

[5] = compound: CN(C)CC(=O)Nc1ccc2[nH]c(=O)c3ccccc3c2c1
Outline: as §1

rosiglitazone = compound: CN(CCOC1=CC=C(C=C1)C[C@H]2C(=O)NC(=O)S2)C3=CC=CC=N3 (racemic) [rosiglitazone]
Outline: as §1

[6] = compound: CN1C2=C(C3=C1C(=O)N(N=C3)CC4=CC(=CC=C4)N)SC(=C2)S(=O)C
Outline: as §1

[7] = compound: CN1CCC(CNc2ccc3ncc(-c4cccc(OC(F)(F)F)c4)n3n2)CC1
Outline: as §1

Measured: log2 fold change

EDC3 (UniProt Q96F86)
inactive: [1] -0.006 | volasertib -0.192 | [2] 0.057 | epoxomicin 0.003 | [3] -0.03 | [4] -0.031 | [5] 0.058 | rosiglitazone 0.067 | [6] 0.094 | [7] -0.251

ERCC2 (UniProt P18074)
Sequence of UniProt P18074 (P18074 whole entry, looked up): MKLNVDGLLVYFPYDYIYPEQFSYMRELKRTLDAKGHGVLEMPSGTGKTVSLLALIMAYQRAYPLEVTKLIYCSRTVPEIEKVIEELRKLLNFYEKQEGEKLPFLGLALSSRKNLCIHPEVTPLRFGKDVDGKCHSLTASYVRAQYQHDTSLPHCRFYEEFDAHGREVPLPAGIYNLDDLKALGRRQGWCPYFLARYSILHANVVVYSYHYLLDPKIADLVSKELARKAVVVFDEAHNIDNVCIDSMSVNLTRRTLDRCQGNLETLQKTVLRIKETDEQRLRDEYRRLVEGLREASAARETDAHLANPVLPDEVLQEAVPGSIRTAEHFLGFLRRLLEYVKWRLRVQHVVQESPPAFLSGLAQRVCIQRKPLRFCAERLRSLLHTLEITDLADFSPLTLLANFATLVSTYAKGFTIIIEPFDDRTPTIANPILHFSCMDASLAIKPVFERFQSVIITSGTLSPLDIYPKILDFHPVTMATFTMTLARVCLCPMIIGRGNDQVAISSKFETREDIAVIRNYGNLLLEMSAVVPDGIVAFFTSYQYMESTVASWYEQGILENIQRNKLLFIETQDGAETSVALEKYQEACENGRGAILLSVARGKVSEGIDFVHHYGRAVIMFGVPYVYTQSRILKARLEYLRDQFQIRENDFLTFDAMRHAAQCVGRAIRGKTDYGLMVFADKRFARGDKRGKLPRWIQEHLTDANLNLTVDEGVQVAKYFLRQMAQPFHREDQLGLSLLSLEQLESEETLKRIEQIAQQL
inactive: [1] -0.015 | volasertib -0.258 | [2] 0.043 | [3] 0.003 | [4] -0.076 | [5] -0.019 | rosiglitazone 0.007 | [6] 0.013 | [7] -0.153
active: epoxomicin 0.326

DHRS1 (UniProt Q96LJ7)
inactive: [1] 0.164 | volasertib 0.302 | [2] 0.039 | epoxomicin -0.062 | [3] 0.034 | [4] -0.098 | [5] -0.048 | rosiglitazone -0.022 | [6] -0.051 | [7] 0.065

EBNA1BP2 (UniProt Q99848)
inactive: [1] 0.167 | volasertib 0.351 | [2] 0.021 | epoxomicin -0.343 | [3] -0.059 | [4] 0.132 | [5] -0.106 | rosiglitazone -0.25 | [6] 0.379 | [7] 0.197

DCAF16 (UniProt Q9NXF7)
Sequence of UniProt Q9NXF7 (Q9NXF7 whole entry, looked up): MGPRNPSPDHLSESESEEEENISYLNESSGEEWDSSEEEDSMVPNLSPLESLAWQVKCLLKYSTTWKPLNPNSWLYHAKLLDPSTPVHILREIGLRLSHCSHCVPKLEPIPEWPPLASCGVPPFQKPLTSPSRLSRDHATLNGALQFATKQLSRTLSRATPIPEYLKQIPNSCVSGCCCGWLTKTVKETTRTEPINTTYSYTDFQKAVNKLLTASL
inactive: [1] -0.164 | [2] 0.06 | epoxomicin 0.032 | [3] -0.026 | [4] -0.205 | [5] 0.073 | rosiglitazone 0.055 | [6] -0.052 | [7] 0.03
active: volasertib -0.532

CTSZ (UniProt Q9UBR2)
inactive: [2] -0.058 | epoxomicin 0.02 | [3] 0.022 | [4] 0 | [5] -0.026 | rosiglitazone -0.028 | [6] -0.087
active: [1] -0.954 | volasertib -1.54 | [7] -0.843

CTSA (UniProt P10619)
active: [1] -1.24 | volasertib -1.57 | [7] -1.44
inactive: [2] -0.037 | epoxomicin -0.003 | [3] -0.031 | [4] 0.018 | [5] 0.011 | rosiglitazone -0.017 | [6] -0.007

DAB2 (UniProt P98082)
active: volasertib -0.289
inactive: [1] -0.204 | [2] 0.042 | epoxomicin -0.004 | [3] -0.014 | [4] 0.022 | [5] 0.132 | rosiglitazone 0.032 | [6] 0.032 | [7] -0.111

CTSC (UniProt P53634)
active: [1] -0.419 | volasertib -0.946 | [7] -0.433
inactive: [2] -0.034 | epoxomicin 0.023 | [3] 0.015 | [4] -0.032 | [5] 0.146 | rosiglitazone -0.047 | [6] -0.015

DDX4 (UniProt Q9NQI0)
inactive: [1] 0.139 | volasertib -0.006 | [2] 0.067 | epoxomicin -0.113 | [3] -0.223 | [4] 0.047 | [5] -0.414 | rosiglitazone 0.097 | [6] 0.025 | [7] -0.844

FADS1, A0A0A0MR51
inactive: [1] 0.022 | volasertib -0.148 | [2] 0.036 | epoxomicin 0.024 | [3] 0.002 | [4] -0.002 | [5] -0.007 | rosiglitazone 0.017 | [6] -0.119 | [7] -0.041

CYP51A1 (UniProt Q16850)
active: [7] -0.331
inactive: [1] 0.019 | volasertib 0.132 | [2] 0.052 | epoxomicin -0.061 | [3] 0.058 | [4] 0.015 | [5] 0.015 | rosiglitazone -0.056 | [6] 0.072

CUTA isoform 2 (UniProt O60888)
inactive: [1] 0.063 | volasertib -0.057 | [2] -0.033 | epoxomicin 0.125 | [3] 0.03 | [4] -0.109 | [5] 0.175 | rosiglitazone -0.13 | [6] 0.164 | [7] -0.027

DTWD1 (UniProt Q8N5C7)
inactive: [1] -0.081 | volasertib -0.196 | [2] -0.07 | epoxomicin -0.054 | [3] 0.018 | [4] -0.033 | [5] 0.036 | rosiglitazone 0.057 | [6] -0.046 | [7] 0.089

DTWD2 (UniProt Q8NBA8)
inactive: [1] -0.047 | volasertib -0.048 | [2] 0.057 | epoxomicin -0.015 | [3] 0.057 | [4] -0.018 | [5] -0.106 | rosiglitazone 0.005 | [6] -0.066 | [7] 0.035

FAM122A (UniProt Q96E09)
inactive: [1] -0.042 | volasertib -0.054 | [2] 0.006 | epoxomicin -0.141 | [3] -0.029 | [5] -0.043 | rosiglitazone 0.064 | [6] -0.081
active: [4] -0.426 | [7] -0.699

DDX5 (UniProt P17844)
inactive: [2] 0.103 | epoxomicin 0.149 | [3] -0.115 | [4] -0.083 | [5] 0.101 | rosiglitazone 0.066 | [6] 0.018 | [7] 0.019
active: [1] -0.426 | volasertib -0.589

DTYMK (UniProt P23919)
Sequence of UniProt P23919 (P23919 whole entry, looked up): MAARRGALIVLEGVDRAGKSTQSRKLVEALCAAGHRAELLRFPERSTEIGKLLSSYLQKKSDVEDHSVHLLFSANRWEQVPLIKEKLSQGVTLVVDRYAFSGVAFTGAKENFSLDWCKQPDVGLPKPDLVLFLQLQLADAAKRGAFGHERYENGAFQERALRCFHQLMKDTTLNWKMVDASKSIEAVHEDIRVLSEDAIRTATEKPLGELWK
inactive: [1] 0.044 | volasertib 0.171 | [2] -0.03 | epoxomicin 0.039 | [3] -0.053 | [5] 0.01 | rosiglitazone 0.056 | [6] -0.04 | [7] -0.037
active: [4] -0.245

FAM50A (UniProt Q14320)
Sequence of UniProt Q14320 (Q14320 whole entry, looked up): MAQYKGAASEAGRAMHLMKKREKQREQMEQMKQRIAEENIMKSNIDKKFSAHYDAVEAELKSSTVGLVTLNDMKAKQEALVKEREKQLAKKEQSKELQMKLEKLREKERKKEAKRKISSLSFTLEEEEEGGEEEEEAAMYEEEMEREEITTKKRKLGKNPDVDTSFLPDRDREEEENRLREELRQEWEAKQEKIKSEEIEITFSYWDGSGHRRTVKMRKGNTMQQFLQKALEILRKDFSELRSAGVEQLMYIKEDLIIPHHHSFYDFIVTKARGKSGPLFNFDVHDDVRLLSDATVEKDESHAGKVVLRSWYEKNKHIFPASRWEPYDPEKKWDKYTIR
active: volasertib -0.258
inactive: [1] -0.158 | [2] 0.06 | epoxomicin 0.058 | [3] -0.022 | [4] 0.053 | [5] 0.029 | rosiglitazone 0.001 | [6] -0.07 | [7] -0.052

DOHH (UniProt Q9BU89)
inactive: [1] -0.035 | volasertib -0.027 | [2] 0.031 | epoxomicin -0.197 | [3] 0.064 | [4] -0.1 | [5] 0.145 | [6] 0.025 | [7] 0.164
active: rosiglitazone 0.471

DNAH11 (UniProt Q96DT5)
inactive: [1] 0.234 | volasertib 0.426 | [2] -0.029 | epoxomicin -0.157 | [3] 0.063 | [4] 0.176 | [5] -0.111 | rosiglitazone -0.047 | [6] 0.298 | [7] -0.424

F5 (UniProt P12259)
Sequence of UniProt P12259 (P12259 whole entry, looked up): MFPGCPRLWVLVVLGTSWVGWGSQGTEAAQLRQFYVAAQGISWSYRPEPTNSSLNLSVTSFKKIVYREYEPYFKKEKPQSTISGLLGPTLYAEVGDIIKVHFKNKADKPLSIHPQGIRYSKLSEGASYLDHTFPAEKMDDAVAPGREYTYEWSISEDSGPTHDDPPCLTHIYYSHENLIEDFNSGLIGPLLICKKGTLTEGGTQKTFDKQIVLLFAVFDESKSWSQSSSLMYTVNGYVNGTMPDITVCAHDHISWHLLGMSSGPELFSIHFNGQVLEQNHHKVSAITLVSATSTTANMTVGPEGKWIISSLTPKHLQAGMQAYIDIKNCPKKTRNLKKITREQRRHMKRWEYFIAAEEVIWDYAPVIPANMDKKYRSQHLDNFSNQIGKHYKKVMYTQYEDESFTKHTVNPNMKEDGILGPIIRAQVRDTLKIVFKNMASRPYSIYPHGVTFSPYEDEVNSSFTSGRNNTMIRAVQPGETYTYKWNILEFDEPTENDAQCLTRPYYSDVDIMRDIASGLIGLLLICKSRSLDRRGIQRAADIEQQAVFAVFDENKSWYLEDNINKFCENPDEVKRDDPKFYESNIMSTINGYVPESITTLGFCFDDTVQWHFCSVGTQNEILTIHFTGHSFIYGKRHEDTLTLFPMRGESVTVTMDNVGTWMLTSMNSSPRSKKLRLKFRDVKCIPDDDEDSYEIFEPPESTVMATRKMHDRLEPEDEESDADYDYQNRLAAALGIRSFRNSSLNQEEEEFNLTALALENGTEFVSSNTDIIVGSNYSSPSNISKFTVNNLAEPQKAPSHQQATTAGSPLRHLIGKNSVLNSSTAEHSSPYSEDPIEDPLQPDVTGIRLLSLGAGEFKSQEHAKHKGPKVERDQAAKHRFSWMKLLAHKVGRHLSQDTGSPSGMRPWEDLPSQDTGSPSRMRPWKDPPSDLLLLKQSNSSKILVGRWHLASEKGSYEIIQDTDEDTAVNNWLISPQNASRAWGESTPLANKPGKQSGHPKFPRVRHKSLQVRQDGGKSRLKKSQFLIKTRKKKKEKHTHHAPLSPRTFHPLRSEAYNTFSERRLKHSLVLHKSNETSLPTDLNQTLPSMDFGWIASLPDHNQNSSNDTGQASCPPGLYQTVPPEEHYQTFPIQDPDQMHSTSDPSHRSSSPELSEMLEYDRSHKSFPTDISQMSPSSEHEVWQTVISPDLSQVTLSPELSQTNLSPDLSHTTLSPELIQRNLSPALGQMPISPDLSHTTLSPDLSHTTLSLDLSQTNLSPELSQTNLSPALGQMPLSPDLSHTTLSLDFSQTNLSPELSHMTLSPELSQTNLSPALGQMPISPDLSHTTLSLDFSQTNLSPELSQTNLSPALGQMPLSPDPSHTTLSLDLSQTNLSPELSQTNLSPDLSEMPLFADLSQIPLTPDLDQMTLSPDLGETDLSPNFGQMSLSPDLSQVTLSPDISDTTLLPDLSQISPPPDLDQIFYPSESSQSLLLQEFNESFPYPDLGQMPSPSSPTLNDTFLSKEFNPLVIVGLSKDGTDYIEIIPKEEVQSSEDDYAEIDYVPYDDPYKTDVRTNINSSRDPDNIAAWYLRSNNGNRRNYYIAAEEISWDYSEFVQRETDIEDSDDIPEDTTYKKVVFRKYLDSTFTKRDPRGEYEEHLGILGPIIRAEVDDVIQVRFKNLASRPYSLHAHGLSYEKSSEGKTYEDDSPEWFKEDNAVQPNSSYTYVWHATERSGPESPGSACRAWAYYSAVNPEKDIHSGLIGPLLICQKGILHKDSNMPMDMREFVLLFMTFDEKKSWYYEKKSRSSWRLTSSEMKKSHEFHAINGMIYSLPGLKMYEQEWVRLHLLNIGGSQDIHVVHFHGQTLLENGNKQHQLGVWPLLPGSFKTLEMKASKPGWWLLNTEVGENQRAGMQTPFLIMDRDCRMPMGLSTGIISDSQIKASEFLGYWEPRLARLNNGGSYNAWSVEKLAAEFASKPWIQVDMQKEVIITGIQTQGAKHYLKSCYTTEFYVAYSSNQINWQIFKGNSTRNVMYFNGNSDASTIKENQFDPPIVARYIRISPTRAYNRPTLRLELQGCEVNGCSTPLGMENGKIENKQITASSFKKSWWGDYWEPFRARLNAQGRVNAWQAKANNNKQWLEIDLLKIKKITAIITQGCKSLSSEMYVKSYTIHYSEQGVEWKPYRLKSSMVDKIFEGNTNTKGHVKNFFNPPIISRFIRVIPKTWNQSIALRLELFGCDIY
inactive: [1] -0.06 | volasertib 0.105 | [2] -0.018 | epoxomicin -0.125 | [3] 0.163 | [4] -0.048 | [5] -0.09 | rosiglitazone -0.054 | [6] 0.141 | [7] -0.009

EXOC2 (UniProt Q96KP1)
active: [7] -0.386
inactive: [1] -0.13 | volasertib -0.463 | [2] -0.041 | epoxomicin 0 | [3] -0.089 | [4] 0.044 | [5] 0.058 | rosiglitazone 0.01 | [6] 0.123

DNTTIP2 (UniProt Q5QJE6)
inactive: [1] 0.047 | volasertib -0.002 | [2] 0.031 | epoxomicin -0.144 | [3] 0.015 | [4] 0.09 | [5] -0.028 | rosiglitazone -0.088 | [6] 0.226 | [7] -0.028

CTSL (UniProt P07711)
inactive: [1] -0.124 | volasertib -0.247 | [2] -0.045 | epoxomicin 0.017 | [3] 0.014 | [4] 0.196 | [5] -0.074 | rosiglitazone -0.037 | [6] 0.019 | [7] -0.306

DCUN1D1 (UniProt Q96GG9)
Sequence of UniProt Q96GG9 (Q96GG9 whole entry, looked up): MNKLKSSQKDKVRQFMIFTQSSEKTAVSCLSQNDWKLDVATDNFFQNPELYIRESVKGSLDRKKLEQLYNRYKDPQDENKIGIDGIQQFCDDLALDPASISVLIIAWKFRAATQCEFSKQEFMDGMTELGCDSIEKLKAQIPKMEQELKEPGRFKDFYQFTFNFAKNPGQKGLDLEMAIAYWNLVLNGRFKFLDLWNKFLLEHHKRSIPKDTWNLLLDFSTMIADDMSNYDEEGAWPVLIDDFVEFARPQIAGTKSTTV
inactive: [1] -0.1 | [2] 0.018 | epoxomicin 0.048 | [3] -0.006 | [4] -0.061 | [5] 0.03 | rosiglitazone 0.013 | [6] -0.056 | [7] -0.178
active: volasertib -0.276

DYNC1LI2 (UniProt O43237)
Sequence of UniProt O43237 (O43237 whole entry, looked up): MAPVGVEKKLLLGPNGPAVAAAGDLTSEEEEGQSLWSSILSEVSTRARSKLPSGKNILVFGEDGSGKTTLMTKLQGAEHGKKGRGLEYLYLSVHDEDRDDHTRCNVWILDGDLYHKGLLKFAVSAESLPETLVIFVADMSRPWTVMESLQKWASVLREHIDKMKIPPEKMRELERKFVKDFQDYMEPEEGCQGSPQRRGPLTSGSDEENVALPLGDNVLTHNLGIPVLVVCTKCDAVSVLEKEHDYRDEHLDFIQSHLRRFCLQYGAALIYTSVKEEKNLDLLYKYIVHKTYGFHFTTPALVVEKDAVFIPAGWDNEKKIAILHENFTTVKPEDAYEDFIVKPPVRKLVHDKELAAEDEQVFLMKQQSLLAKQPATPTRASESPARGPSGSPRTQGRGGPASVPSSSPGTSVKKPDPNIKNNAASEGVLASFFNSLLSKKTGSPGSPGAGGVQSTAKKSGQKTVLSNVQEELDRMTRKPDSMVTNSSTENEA
inactive: [1] 0.324 | volasertib -0.021 | [2] -0.181 | epoxomicin -0.072 | [3] -0.085 | [4] -0.041 | [5] 0.024 | rosiglitazone 0.052 | [6] -0.007 | [7] 0.101

DDOST (UniProt P39656)
inactive: [1] 0.006 | volasertib -0.102 | [2] -0.014 | epoxomicin -0.014 | [3] 0.015 | [4] 0.052 | [5] -0.031 | rosiglitazone -0.007 | [6] 0.019 | [7] 0.089

DBNL isoform 3 (UniProt Q9UJU6)
Sequence of UniProt Q9UJU6 (Q9UJU6 whole entry, looked up): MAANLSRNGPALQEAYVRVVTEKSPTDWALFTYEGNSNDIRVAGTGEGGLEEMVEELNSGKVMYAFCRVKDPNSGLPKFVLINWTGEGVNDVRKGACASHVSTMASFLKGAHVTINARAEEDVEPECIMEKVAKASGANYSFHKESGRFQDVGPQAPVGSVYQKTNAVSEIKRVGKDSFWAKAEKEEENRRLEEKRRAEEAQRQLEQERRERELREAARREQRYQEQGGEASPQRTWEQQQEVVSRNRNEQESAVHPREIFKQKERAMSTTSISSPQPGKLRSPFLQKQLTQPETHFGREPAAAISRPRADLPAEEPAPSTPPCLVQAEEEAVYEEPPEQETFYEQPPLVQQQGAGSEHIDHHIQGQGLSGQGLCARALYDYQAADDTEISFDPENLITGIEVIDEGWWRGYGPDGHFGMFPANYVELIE
inactive: [1] -0.143 | [2] 0.031 | epoxomicin 0.012 | [3] -0.046 | [4] 0.007 | [5] 0.011 | rosiglitazone 0.095 | [6] -0.075 | [7] -0.109
active: volasertib -0.367

EEA1 (UniProt Q15075)
inactive: [1] 0.036 | volasertib 0.031 | [2] -0.024 | epoxomicin 0.017 | [3] -0.002 | [4] 0.019 | [5] -0.038 | rosiglitazone -0.014 | [6] -0.023 | [7] 0.001
